Our source for the Potency values is PubChem BioAssay (NCATS).

Records with an inconclusive call do not appear. Calls of active or inactive are those of the source. Calls come from the whole dose curve; as a rule, active = well fitted cell-killing curve with a large enough effect; inconclusive = small, poorly fitted or top-dose-only effect, or effect the other way; inactive = no such curve, though single readings can be large or run the other way.

Assay [1] in a line: Quantitative High-Throughput drug screen in 47 multiple myeloma cell lines against the NCATS MIPE library collection: XG6_PLB cell viability assay (AID 1919865). Note: nearly all actives have a fitted effect of over 40% in size. In a few lines: (§1)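 Plated at 500 cells per well, myeloma lines received MIPE 4.0 compounds by pin tool. Following 48 h culture at 37 °C, CellTiter-Glo luminescence gave viability relative to DMSO and media-only controls.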

A short description of assay [2]: Quantitative High-Throughput drug screen in 47 multiple myeloma cell lines against the NCATS MIPE library collection: XG1_PLB cell viability assay (AID 1919866). Note: nearly all actives have a fitted effect of over 35% in size. The essentials: as §1
The nature of assay [3]: Quantitative High-Throughput drug screen in 47 multiple myeloma cell lines against the NCATS MIPE library collection: VP6_DJ cell viability assay (AID 1919867). Note: nearly all actives have a fitted effect of over 40% in size. In a few lines: as §1
Assay [4] in a line: Quantitative High-Throughput drug screen in 47 multiple myeloma cell lines against the NCATS MIPE library collection: PE2_PLB cell viability assay (AID 1919869). Note: nearly all actives have a fitted effect of over 35% in size. The essentials:
as §1

The nature of assay [5]: Quantitative High-Throughput drug screen in 47 multiple myeloma cell lines against the NCATS MIPE library collection: PCM6_Riken cell viability assay (AID 1919870). Note: nearly all actives have a fitted effect of over 30% in size. The essentials: as §1
The nature of assay [6]: Quantitative High-Throughput drug screen in 47 multiple myeloma cell lines against the NCATS MIPE library collection: RPMI8226_ATCC cell viability assay (AID 1919871). Note: nearly all actives have a fitted effect of over 30% in size. The essentials:
as §1

Assay [7] is described as follows: Quantitative High-Throughput drug screen in 47 multiple myeloma cell lines against the NCATS MIPE library collection: OPM2_DSMZ cell viability assay (AID 1919872). Note: nearly all actives have a fitted effect of over 30% in size. The essentials: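 Viability readout: CellTiter-Glo luminescence following 5 min room-temperature incubation with reagent. Prior exposure: 48 h, 37C, humidified 5% CO2, 500 cells per well.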
Assay [8] in a line: Quantitative High-Throughput drug screen in 47 multiple myeloma cell lines against the NCATS MIPE library collection: KMS11_JCRBsus cell viability assay (AID 1919873). Note: nearly all actives have a fitted effect of over 50% in size. The essentials: as §1
Assay [9] in a line: Quantitative High-Throughput drug screen in 47 multiple myeloma cell lines against the NCATS MIPE library collection: KMS28BM_JCRB cell viability assay (AID 1919874). Note: nearly all actives have a fitted effect of over 35% in size. In a few lines: as §1
Assay [10] in a line: Quantitative High-Throughput drug screen in 47 multiple myeloma cell lines against the NCATS MIPE library collection: UTMC2_PLB cell viability assay (AID 1919868). Note: nearly all actives have a fitted effect of over 55% in size. Particulars: CellTiter-Glo ATP luminescence, 48 h; viability (% of DMSO control): at 45.8 µM (top of the series). The essentials:
as §1
In general terms: Cellular ATP, detected with luciferase, serves as a proxy for viable cell number.
Potency is the fitted concentration of half-maximal effect.

As for `COc1ccc2cccc(CCNC(C)=O)c2c1`, the Potency entry in assay [1], in assay [2], in [4], in assay [5], in [6] and in [7] was “inactive” each time. Moreover, the Potency entry in [8] and in [9] was “inactive” in each case. Also, the Potency in assay [3] was 5.26 µM (active).
Take `O=c1c(-c2ccc(O)cc2)coc2cc(OC3O[C@H](CO)[C@H](O)[C@H](O)[C@H]3O)cc(O)c12` (some centres not stated): the Potency was 1.32 µM (active) in assay [1]; 1.18 µM (active) in [2]; 2.64 µM (active) in assay [3]; 9.35 µM (active) in [4]; 2.64 µM (active) in [5]; 16.6 µM (active) in assay [6]. Besides, the Potency entry in assay [7] is “inactive”.
Regarding `O=c1cc(CN2CCOCC2)occ1OCCCCCSc1ccnc2cc(C(F)(F)F)ccc12`, the Potency in assay [1] is 3.32 µM (active); in assay [2], 11.8 µM (active); in [3] it was 7.43 µM (active); in [10] it was 9.35 µM (active); in [4], 7.43 µM (active); in assay [5], 9.35 µM (active). For the same compound, the Potency in assay [7] is 11.8 µM (active); in assay [8] it was 23.5 µM (active). Besides, in assay [6], the Potency result was “inactive”.
For `COc1ccc(-c2cc(=O)c3c(O)cc(O)cc3o2)cc1O`, the Potency is 2.35 µM (active) in assay [1]; 2.09 µM (active) in assay [2]; 4.18 µM (active) in assay [3]; 6.62 µM (active) in assay [4]; 3.32 µM (active) in assay [5]; 26.4 µM (active) in assay [8]. Further, the Potency result in assay [6], in assay [7] and in assay [9] was “inactive” each time.
As to `Clc1ccc(C(c2ccc(Cl)cc2)n2cc[n+](CC(OCc3ccc(Cl)cc3Cl)c3ccc(Cl)cc3Cl)c2)cc1` (configuration not stated), the Potency in assay [1] is 6.62 µM (active); in [2], 8.33 µM (active); in assay [3], 8.33 µM (active); in assay [10], 4.69 µM (active); in [4], 13.2 µM (active); in [5], 6.62 µM (active). The Potency in assay [6] is 20.9 µM (active); in assay [7], 18.7 µM (active); in assay [8], 9.35 µM (active); in assay [9], 11.8 µM (active).
For `CC=C(C)C(=O)O[C@H]1C(C)=C[C@]23C(=O)[C@@H](C=C(CO)[C@@H](O)[C@]12O)[C@H]1[C@@H](C[C@H]3C)C1(C)C`, in assay [1], the Potency was 3.72 µM (active).
As for `Cc1ccc(C(C)(O)c2nc3ccccc3s2)c(C)c1` (configuration not stated), the Potency entry in assay [1], in assay [2], in assay [3], in assay [4], in [5] and in assay [6] was “inactive” throughout. For the same compound, the Potency result in [7] and in [8] was “inactive” throughout.
Regarding `Cc1ccc(F)c(NC(=O)Nc2ccc(-c3cccc4[nH]nc(N)c34)cc2)c1`, the Potency is 16.6 µM (active) in [1]; 16.6 µM (active) in assay [2]; 16.6 µM (active) in assay [3]; 8.33 µM (active) in [10]; 23.5 µM (active) in [5]; 5.26 µM (active) in assay [8]. Besides, the Potency in assay [9] was 8.33 µM (active).
For the compound `CNC1CCC(N(Cc2cccc(-c3ccncc3)c2)C(=O)c2sc3c(F)ccc(F)c3c2Cl)CC1` (configuration not stated), the Potency in [1] is 14.8 µM (active); in [2], 18.7 µM (active); in assay [3], 13.2 µM (active); in [10] it was 20.9 µM (active); in assay [4] it was 10.5 µM (active); in [5], 14.8 µM (active). Further, the figures for the Potency in [6], in [8] and in [9] were 18.7 µM (active), 9.35 µM (active) and 26.4 µM (active), respectively.
Take `C[C@]12CC[C@@H]3c4ccc(O)cc4C[C@@H](CCCCCCCCCS(=O)CCCC(F)(F)C(F)(F)F)[C@H]3[C@H]1CC[C@H]2O` (some centres not stated): the Potency is 6.62 µM (active) in assay [1] and 2.09 µM (active) in assay [8]. Moreover, the Potency result in assay [2], in assay [3], in assay [10], in assay [4] and in [7] was “inactive” each time.
In the case of `O=C1C(Cl)=C(NCCN2CCOCC2)C(=O)c2ncccc21`, the Potency in assay [1] is 7.43 µM (active); in [2] it was 6.62 µM (active); in assay [3] it was 7.43 µM (active); in [10], 8.33 µM (active); in assay [4], 2.35 µM (active); in assay [5] it was 8.33 µM (active). Further, the Potency in assay [6] was 9.35 µM (active); in assay [7] it was 7.43 µM (active); in assay [8], 1.87 µM (active); in assay [9], 3.32 µM (active).
In the case of `Oc1ccc(C2CCN(c3ccnc4ccccc34)CC2)cc1O`, the Potency is 6.62 µM (active) in assay [1]; 0.833 µM (active) in [2]; 14.8 µM (active) in assay [3]; 16.6 µM (active) in assay [4]; 13.2 µM (active) in assay [5]; 16.6 µM (active) in [6]. Besides, the figures for the Potency in assay [8] and in assay [9] were 18.7 µM (active) and 4.69 µM (active), respectively.
Turning to `Cn1c(N2CCCCS2(=O)=O)nc(C(=O)NCc2ccc(F)cc2)c(O)c1=O`, the Potency entry in [1], in [2], in assay [3], in assay [4], in assay [5] and in assay [6] was “inactive” in each case. Also, the Potency result in [7] was “inactive”.
With `Cc1[nH]c(C=C2C(=O)Nc3ccc(S(=O)(=O)Cc4c(Cl)cccc4Cl)cc32)c(C)c1C(=O)N1CCC[C@H]1CN1CCCC1`, the Potency in assay [1] is 8.33 µM (active); in [2] it was 5.26 µM (active); in assay [3], 8.33 µM (active); in assay [4] it was 20.9 µM (active); in assay [5], 7.43 µM (active); in assay [6], 20.9 µM (active). The Potency in [7] was 26.4 µM (active); in assay [8], 11.8 µM (active); in [9] it was 20.9 µM (active).
As for `CC[C@@]1(O)C[C@H](O[C@H]2C[C@H](N(C)C)[C@H](O[C@H]3C[C@H](O)[C@H](O[C@H]4CCC(=O)[C@H](C)O4)[C@H](C)O3)[C@H](C)O2)c2c(cc3c(c2O)C(=O)c2c(O)cccc2C3=O)[C@@H]1C(=O)OC`, the Potency is 0.296 µM (active) in [1]; 0.132 µM (active) in assay [2]; 0.59 µM (active) in assay [3]; 0.526 µM (active) in assay [4]; 1.05 µM (active) in assay [5]; 0.296 µM (active) in assay [6]. Also, the figures for the Potency in assay [7], in assay [8] and in assay [9] were 4.18 µM (active), 0.166 µM (active) and 0.132 µM (active), respectively.
On to `CC(C)(C)c1cc(C(=O)O)c(NC(=O)Nc2ccc3[nH]ncc3c2)s1`, for which the Potency entry in [1], in assay [2], in assay [3], in assay [10], in assay [5] and in assay [6] was “inactive” in each case. Further, the Potency entry in [7] and in assay [8] was “inactive” each time. In assay [4], the Potency is 16.6 µM (active).
As for `COc1ccc(-c2oc3c(CC=C(C)C)c(OC4O[C@H](CO)[C@@H](O)[C@H](O)[C@@H]4O)cc(O)c3c(=O)c2OC2O[C@@H](C)[C@H](O)[C@@H](O)[C@@H]2O)cc1` (some centres not stated), the Potency in assay [1] was 23.5 µM (active); in [2], 18.7 µM (active); in assay [3], 16.6 µM (active); in [4], 23.5 µM (active); in [5] it was 16.6 µM (active); in assay [6], 20.9 µM (active). In addition, the Potency is 23.5 µM (active) in assay [7], 23.5 µM (active) in assay [8] and 16.6 µM (active) in [9].
